Results reported in the supplement of paper PMC8728848.
The full list was thinned out, with the strongest signals kept by preference.

Key:
Experiment in all cases: glycan array binding signal (z-score within array); higher = stronger binding
Conditions in all cases: glycan notation: IUPAC condensed, linker removed
Fuc(a1-2)Gal(b1-3)GlcNAc = molecular target: Fuc(a1-2)Gal(b1-3)GlcNAc
Method in brief: (§1)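 The Consortium for Functional Glycomics database supplied 3228 glycan arrays, of which those lacking an available protein sequence were dropped. The binding signal, a within-array Z-score, was averaged across arrays of the same protein sequence and across linkers. Negative scores can be read as non-binding.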

[1] = molecular target: Fuc(a1-2)Gal(b1-3)GlcNAc(b1-3)Gal(b1-4)Glc
Method in brief: as §1

[2] = molecular target: Fuc(a1-2)[GalNAc(a1-3)]Gal(b1-4)GlcNAc(b1-3)Gal(b1-4)GlcNAc
Method in brief: as §1

Fuc(a1-3)GlcNAc = molecular target: Fuc(a1-3)GlcNAc
Method in brief: as §1

[3] = molecular target: Fuc(a1-3)[Gal3S(b1-4)]GlcNAc6S
Method in brief: as §1

Fuc(b1-3)GlcNAc = molecular target: Fuc(b1-3)GlcNAc
Method in brief: as §1

[4] = molecular target: Gal(b1-3)[Fuc(a1-4)]GlcNAc(b1-3)Gal(b1-3)[Fuc(a1-4)]GlcNAc
Method in brief: as §1

[5] = molecular target: Gal(b1-3)[Fuc(a1-4)]GlcNAc(b1-3)Gal(b1-4)[Fuc(a1-3)]GlcNAc
Method in brief: as §1

[6] = molecular target: Gal(b1-4)GlcNAc(b1-2)Man(a1-6)[GlcNAc(b1-2)Man(a1-3)]Man(b1-4)GlcNAc(b1-4)GlcNAc
Method in brief: as §1

[7] = molecular target: Gal3S(b1-4)[Fuc(a1-3)]Glc6S
Method in brief: as §1

Gal3S4S(b1-4)GlcNAc = molecular target: Gal3S4S(b1-4)GlcNAc
Method in brief: as §1

Gal3S6S(b1-4)GlcNAc6S = molecular target: Gal3S6S(b1-4)GlcNAc6S
Method in brief: as §1

Gal4S(b1-4)GlcNAc = molecular target: Gal4S(b1-4)GlcNAc
Method in brief: as §1

[8] = molecular target: GlcNAc(a1-4)Gal(b1-4)GlcNAc(b1-3)Gal(b1-4)Glc
Method in brief: as §1

[9] = molecular target: GlcNAc(a1-4)Gal(b1-4)GlcNAc(b1-3)Gal(b1-4)[Fuc(a1-3)]GlcNAc(b1-3)Gal(b1-4)[Fuc(a1-3)]GlcNAc
Method in brief: as §1

[10] = molecular target: GlcNAc(b1-2)Man(a1-3)[GlcNAc(b1-2)Man(a1-6)]Man(b1-4)GlcNAc(b1-4)[Fuc(a1-6)]GlcNAc
Method in brief: as §1

[11] = molecular target: GlcNAc(b1-4)GlcNAc(b1-4)GlcNAc(b1-4)GlcNAc(b1-4)GlcNAc(b1-4)GlcNAc
Method in brief: as §1

Kdn(a2-3)Gal(b1-3)GlcNAc = molecular target: Kdn(a2-3)Gal(b1-3)GlcNAc
Method in brief: as §1

[12] = molecular target: Man(a1-2)Man(a1-3)[Man(a1-2)Man(a1-6)]Man
Method in brief: as §1

[13] = molecular target: Man(a1-2)Man(a1-3)[Man(a1-2)Man(a1-6)]Man(a1-6)[Man(a1-2)Man(a1-2)Man(a1-3)]Man(b1-4)GlcNAc(b1-4)GlcNAc
Method in brief: as §1

[14] = molecular target: Neu5Ac(a2-3)Gal(b1-3)GalNAc(b1-3)Gal(a1-4)Gal(b1-4)Glc
Method in brief: as §1

[15] = molecular target: Neu5Ac(a2-3)Gal(b1-4)GlcNAc
Method in brief: as §1

[16] = molecular target: Neu5Ac(a2-3)Gal(b1-4)[Fuc(a1-3)]GlcNAc(b1-6)[Gal(b1-3)]GalNAc
Method in brief: as §1

[17] = molecular target: Neu5Ac(a2-3)[GalNAc(b1-4)]Gal(b1-4)Glc
Method in brief: as §1

[18] = molecular target: Neu5Ac(a2-3)[GalNAc(b1-4)]Gal(b1-4)GlcNAc(b1-3)GalNAc
Method in brief: as §1

Neu5Ac(b2-6)GalNAc = molecular target: Neu5Ac(b2-6)GalNAc
Method in brief: as §1

B1: MIC2 (Toxoplasma gondii), S8F9G8 (protein)
chain: MRLQREAVFGLMFACGMWMWPSEVAGGGWSIVDALRKRYDTSRGGDANGVDTSGVEDVIQSESAIGAAEGCTNQLDICFLIDSSGSIGIQNFRLVKQFLHTFLMVLPIGPEEVNNAVVTYSTDVHLQWDLQSPNAVDKQLAAHAVLDMPYKKGSTNTSDGLKACKQILFTGSRPGREHVPKLVIGMTDGESDSDFRTVRAAKEIRELGGIVTVLAVGHYVKHSECRSMCGCSGTSDDDSPCPLYLRADWGQLATAIKPMLKEVCKTLPQDAICSDWSAWSPCSVSCGDGSQIRTRTEVSAPQPGTPTCPDCPAPMGRTCVEQGGLEEIRECSAGVCAVDAGCGVWGEWSAWSASCGNATRKRERTRYNDPPPQGAGRRCENQDPPVLQEQTEEATLAPCITIPPTPPEWAAWSDCTVTCGGGNRHRVRNALPPGLGSQNGESDESLVSKLWPGTDLRQEEACNTSPCPINATCGQFEEWSTCSVSCGGGLKTRSRNPWNEDQQHGGLSCEQQHPGGRTETITCNPQACPVDERPGEWAEWGECSVTCGDGVRERRRGKSLVEAKFGGRTIDQQNEALPEDLKIKNVEYEPCSYPACGASCTYVWSDWNKCVCPMGYQARHAAVKFDYRNKPCDLPTFETKACSCGETNPVPSEGTTPGAPGATGPEQPNQRPLPEGSDENETPTNEEGEQSKKESGSGIAGAIAGGVIGGLILLGAAGGASYHYYLSSSVGSPSAEIEYEADDGATKVVMEEEKETLVPVDDDSDMWME
Fuc(a1-2)Gal(b1-3)GlcNAc
  glycan array binding signal (z-score): -0.642
[1]
  glycan array binding signal (z-score): -0.779
[2]
  glycan array binding signal (z-score): -0.814
Fuc(a1-3)GlcNAc
  glycan array binding signal (z-score): -0.671
[3]
  glycan array binding signal (z-score): 3.68
Fuc(b1-3)GlcNAc
  glycan array binding signal (z-score): 0.622
[4]
  glycan array binding signal (z-score): -0.718
[5]
  glycan array binding signal (z-score): 0.177
[6]
  glycan array binding signal (z-score): -0.816
[7]
  glycan array binding signal (z-score): 4.19
Gal3S4S(b1-4)GlcNAc
  glycan array binding signal (z-score): 3.35
Gal3S6S(b1-4)GlcNAc6S
  glycan array binding signal (z-score): 3.06
Gal4S(b1-4)GlcNAc
  glycan array binding signal (z-score): -0.874
[8]
  glycan array binding signal (z-score): -0.113
[9]
  glycan array binding signal (z-score): 3.35
[10]
  glycan array binding signal (z-score): 4
[11]
  glycan array binding signal (z-score): 0.267
Kdn(a2-3)Gal(b1-3)GlcNAc
  glycan array binding signal (z-score): -0.014
[12]
  glycan array binding signal (z-score): -0.278
[13]
  glycan array binding signal (z-score): 0.876
[14]
  glycan array binding signal (z-score): 0.008
[15]
  glycan array binding signal (z-score): 0.221
[16]
  glycan array binding signal (z-score): 3.24
[17]
  glycan array binding signal (z-score): 0.279
[18]
  glycan array binding signal (z-score): 1.93
Neu5Ac(b2-6)GalNAc
  glycan array binding signal (z-score): -0.725
